# In PubChem BioAssay (NCATS):
# Results filed as inconclusive are left out. The source made the active and inactive calls. The call rests on the fitted dose curve; in most records, active means well fitted cell-killing curve with a large enough effect; inconclusive means small, poorly fitted or top-dose-only effect, or effect the other way; inactive means no such curve, though single readings can be large or run the other way.
# Assay: Quantitative High-Throughput drug screen in 47 multiple myeloma cell lines against the NCATS MIPE library collection: KMS12PE_JCRB cell viability assay (AID 1918972); further: nearly all actives have a fitted effect of over 30% in size
# Details: KMS12PE myeloma viability, CellTiter-Glo ATP, 48 h; series mostly up to 45.8 µM
# How it was run: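 CellTiter-Glo ATP luminescence gave viability after 48 h compound treatment at 37C of 500 multiple myeloma cells per well. Normalisation used DMSO-only wells as 100% and media-only wells as 0% viability; primary qHTS of approved and investigational drugs.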
# Potency means the concentration at half of the fitted maximal effect.
row,SMILES,Potency
1,COc1cc(C(C)=O)ccc1OCCCN1CCC(c2noc3cc(F)ccc23)CC1,20.9 µM (active)
2,Nc1cccc2c1CN(C1CCC(=O)NC1=O)C2=O (stereo unspecified),inactive
3,CC(C)[N+]1(C)[C@@H]2CC[C@H]1CC(OC(=O)C(CO)c1ccccc1)C2 (stereo partly specified),16.6 µM (active)
4,CC1=C(C(=O)O)N2C(=O)[C@@H](NC(=O)[C@H](N)C3=CCC=CC3)[C@H]2SC1,inactive
5,Cn1c(NCCN(CCO)CCCc2ccc([N+](=O)[O-])cc2)cc(=O)n(C)c1=O,20.9 µM (active)
6,O=C1NC(=O)C(c2ccccc2[N+](=O)[O-])=C1Nc1ccc(O)c(Cl)c1,10.5 µM (active)
7,CC1Cc2ccccc2N1NC(=O)c1ccc(Cl)c(S(N)(=O)=O)c1 (stereo unspecified),inactive
8,COc1cc2nc(N3CCN(C(=O)C4CCCO4)CC3)nc(N)c2cc1OC (stereo unspecified),16.6 µM (active)
9,Cc1cccc(C#Cc2ccccc2)n1,inactive
10,NS(=O)(=O)c1cc(C(=O)O)c(NCc2ccco2)cc1Cl,inactive
11,Clc1ccc(C(Cn2ccnc2)OCc2ccsc2Cl)c(Cl)c1 (stereo unspecified),18.7 µM (active)
12,CN1CCC(=C2c3ccccc3CCc3sccc32)CC1,23.5 µM (active)
13,NC(=NCc1ccccc1)NC(=O)c1nc(Cl)c(N)nc1N,23.5 µM (active)
14,O=c1oc2cc(O)ccc2s1,inactive
15,O=C1c2c(O)cc(O)cc2OC(c2ccc(O)c(O)c2)C1O (stereo unspecified),inactive
16,CC(C)c1ccc2c(c1)c(SC(C)(C)C)c(CC(C)(C)C(=O)O)n2Cc1ccc(Cl)cc1,inactive
17,CC(=O)N1CCN(c2ccc(OC[C@H]3CO[C@](Cn4ccnc4)(c4ccc(Cl)cc4Cl)O3)cc2)CC1,5.26 µM (active)
18,Nc1nc(Cl)nc2c1ncn2[C@H]1C[C@H](O)[C@@H](CO)O1,0.0372 µM (active)
19,Cc1c(OCC(F)(F)F)ccnc1CS(=O)c1nc2ccccc2[nH]1 (stereo unspecified),18.7 µM (active)
20,C=C(c1ccc(C(=O)O)cc1)c1cc2c(cc1C)C(C)(C)CCC2(C)C,inactive
21,O=C1CCc2ccc(OCCCCN3CCN(c4cccc(Cl)c4Cl)CC3)cc2N1,5.26 µM (active)
22,CCN(CCO)CCCC(C)Nc1ccnc2cc(Cl)ccc12 (stereo unspecified),inactive

# Assay: Quantitative High-Throughput drug screen in 47 multiple myeloma cell lines against the NCATS MIPE library collection: KMS20_JCRB cell viability assay (AID 1918973); further: nearly all actives have a fitted effect of over 45% in size
# Details: CellTiter-Glo ATP, 48 h; series mostly up to 45.8 µM
# How it was run: (§1)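 Inhibition of cell viability is measured here. Each line was plated at 500 cells per well, treated with MIPE 4.0 drugs, kept 48 hours at 37C, then assayed for ATP content by CellTiter-Glo luminescence.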
row,SMILES,Potency
1,CC(=O)O[C@H]1C(=O)[C@@]2(C)C([C@H](OC(=O)c3ccccc3)[C@]3(O)C[C@H](OC(=O)[C@H](O)[C@@H](NC(=O)c4ccccc4)c4ccccc4)C(C)=C1C3(C)C)[C@]1(OC(C)=O)CO[C@@H]1C[C@@H]2O (stereo partly specified),inactive
2,CC1=C(C)C(=O)C(C(CCCCCC(=O)O)c2ccccc2)=C(C)C1=O (stereo unspecified),inactive
3,CN(C)[C@@H](CCOc1cccc2ccccc12)c1ccccc1,14.8 µM (active)
4,C[C@@H](N)C1CCC(C(=O)Nc2ccncc2)CC1 (stereo partly specified),inactive
5,COc1cc(Nc2c(C#N)cnc3cc(OCCCN4CCN(C)CC4)c(OC)cc23)c(Cl)cc1Cl,1.32 µM (active)
6,CC(=O)N1CCN(c2ccc(OC[C@H]3CO[C@](Cn4ccnc4)(c4ccc(Cl)cc4Cl)O3)cc2)CC1,7.43 µM (active)
7,CC(C)C[C@H](NC(=O)[C@H](Cc1ccccc1)NC(=O)c1cnccn1)B(O)O,0.0148 µM (active)

# Assay: Quantitative High-Throughput drug screen in 47 multiple myeloma cell lines against the NCATS MIPE library collection: KMS21BM_JCRB cell viability assay (AID 1918974)
# Details: ATP luminescence, 48 h; viability: at 45.8 µM (top of the series) unless noted
# How it was run: as §1
row,SMILES,Potency
1,Cn1c(NCCN(CCO)CCCc2ccc([N+](=O)[O-])cc2)cc(=O)n(C)c1=O,10.5 µM (active)
2,Nc1nc(OCc2ccccc2)c2[nH]cnc2n1,4.69 µM (active)
3,Nc1nc(Cl)nc2c1ncn2[C@H]1C[C@H](O)[C@@H](CO)O1,0.0935 µM (active)
4,CCN(CCO)CCCC(C)Nc1ccnc2cc(Cl)ccc12 (stereo unspecified),inactive

# Assay: Quantitative High-Throughput drug screen in 47 multiple myeloma cell lines against the NCATS MIPE library collection: KMS26_JCRB cell viability assay (AID 1918975); further: nearly all actives have a fitted effect of over 45% in size
# Details: KMS26 myeloma cells viability, CellTiter-Glo ATP, 48 h; series mostly up to 45.8 µM
# How it was run: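 Luminescent ATP measurement with CellTiter-Glo gives viability, scaled between DMSO-only wells (100%) and media-only wells (0%). Cells, 500 per well, faced library compounds for 48 hours at 37C.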
row,SMILES,Potency
1,COc1cc(C(C)=O)ccc1OCCCN1CCC(c2noc3cc(F)ccc23)CC1,0.0074 µM (active)
2,Nc1cccc2c1CN(C1CCC(=O)NC1=O)C2=O (stereo unspecified),0.605 µM (active)
3,CC(C)[N+]1(C)[C@@H]2CC[C@H]1CC(OC(=O)C(CO)c1ccccc1)C2 (stereo partly specified),inactive
4,CC1=C(C(=O)O)N2C(=O)[C@@H](NC(=O)[C@H](N)C3=CCC=CC3)[C@H]2SC1,inactive
5,Cn1c(NCCN(CCO)CCCc2ccc([N+](=O)[O-])cc2)cc(=O)n(C)c1=O,inactive
6,CN(C)CCc1c[nH]c2ccc(Cn3cncn3)cc12,inactive
7,CCN(CC)C(=S)SSC(=S)N(CC)CC,0.0105 µM (active)
8,CC(=O)O[C@H]1C(=O)[C@@]2(C)C([C@H](OC(=O)c3ccccc3)[C@]3(O)C[C@H](OC(=O)[C@H](O)[C@@H](NC(=O)c4ccccc4)c4ccccc4)C(C)=C1C3(C)C)[C@]1(OC(C)=O)CO[C@@H]1C[C@@H]2O (stereo partly specified),inactive
9,NS(=O)(=O)c1cc(C(=O)O)c(NCc2ccco2)cc1Cl,0.209 µM (active)
10,Clc1ccc(C(Cn2ccnc2)OCc2ccsc2Cl)c(Cl)c1 (stereo unspecified),inactive
11,CCCS(=O)c1ccc2nc(NC(=O)OC)[nH]c2c1 (stereo unspecified),10.5 µM (active)
12,C[C@H](Cc1ccc(O)c(O)c1)[C@@H](C)Cc1ccc(O)c(O)c1,23.5 µM (active)
13,COc1cc(Nc2c(C#N)cnc3cc(OCCCN4CCN(C)CC4)c(OC)cc23)c(Cl)cc1Cl,18.7 µM (active)
14,NC(=NCc1ccccc1)NC(=O)c1nc(Cl)c(N)nc1N,inactive
15,O=c1oc2cc(O)ccc2s1,inactive
16,O=C1c2c(O)cc(O)cc2OC(c2ccc(O)c(O)c2)C1O (stereo unspecified),inactive
17,CC(C)C[C@H](NC(=O)[C@H](Cc1ccccc1)NC(=O)c1cnccn1)B(O)O,0.0148 µM (active)
18,CCN(CCO)CCCC(C)Nc1ccnc2cc(Cl)ccc12 (stereo unspecified),inactive
